Screening results (PubChem)
12-LOX inh: Primary qHTS assay for inhibitors of human arachidonate 12S-lipoxygenase (ALOX12): Round 2; Polyunsaturated fatty acid lipoxygenase ALOX12 (Homo sapiens), P18054; purified 12hLO, xylenol orange hydroperoxide absorbance; Potency, µM (titrated, usually from 108 µM), without a hit: top-dose activity change, negative = inhibition, hits mostly inhibitors; 580,000 tested, 1.1% active; AID 1671190, 2021
Target sequence (P18054 whole entry, looked up): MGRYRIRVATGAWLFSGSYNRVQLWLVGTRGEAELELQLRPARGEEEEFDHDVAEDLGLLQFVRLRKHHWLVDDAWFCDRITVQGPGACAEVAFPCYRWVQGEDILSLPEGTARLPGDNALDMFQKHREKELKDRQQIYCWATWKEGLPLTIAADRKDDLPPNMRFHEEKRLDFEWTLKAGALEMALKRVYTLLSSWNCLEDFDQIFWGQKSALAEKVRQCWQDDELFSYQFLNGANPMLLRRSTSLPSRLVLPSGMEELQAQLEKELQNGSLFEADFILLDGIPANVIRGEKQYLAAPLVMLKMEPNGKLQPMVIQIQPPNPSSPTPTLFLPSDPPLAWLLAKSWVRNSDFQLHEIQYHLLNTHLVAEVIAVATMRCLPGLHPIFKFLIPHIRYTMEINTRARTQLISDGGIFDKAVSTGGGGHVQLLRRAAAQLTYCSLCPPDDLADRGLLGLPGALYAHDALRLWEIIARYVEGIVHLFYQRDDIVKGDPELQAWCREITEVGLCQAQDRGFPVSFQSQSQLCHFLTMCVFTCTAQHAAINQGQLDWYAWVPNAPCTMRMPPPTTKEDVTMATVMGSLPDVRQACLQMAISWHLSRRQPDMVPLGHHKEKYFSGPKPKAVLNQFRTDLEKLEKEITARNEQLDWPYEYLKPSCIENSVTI
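Purified human 12hLO (150 nM final) in 25 mM Hepes, 0.01% Triton X-100, pH 7.0 was preincubated 15 min at room temperature with compound. Then 40 uM arachidonic acid was added, 30 min. Hydroperoxide was read by Fe-XO absorbance ratio 573/405 nm.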
VDR inhibitor: Inhibitors of the vitamin D receptor (VDR): qHTS; Potency, µM, for the others: max response, negative = inhibition, hits mostly inhibitors; VDR-SRC2-3 peptide fluorescence polarization, 2 h; 400,000 tested, 0.93% active; Vitamin D3 receptor (Homo sapiens), P11473
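After 23 nl compound addition and a short centrifugation, plates sat for 2 hours at ambient temperature; polarization of fluorescence then indicated loss of VDR binding to peptide SRC2-3.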
Sfp inh: qHTS Assay for Inhibitors of Bacillus subtilis Sfp phosphopantetheinyl transferase (PPTase); 4'-phosphopantetheinyl transferase ffp (Bacillus subtilis), Q9F4F7; AID 1490, 2009; Biochemical Sfp PPTase activity, qHTS; Potency, µM, for the others: largest response in the series, negative = inhibition, usual class: inhibitors; 310,000 tested, 3.5% active;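 also: the enzyme is Sfp with the accession as filed and its product quenches rhodamine fluorescence; 0% = enzyme reaction without inhibitor and -100% = no enzyme wells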
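Buffer: 50 mM Hepes-Na pH 7.6, 10 mM MgCl2, 0.01% Nonidet P-40, 0.01% BSA. Enzyme 15 nM, pre-exposed to compound 15 min; substrates then added and fluorescence change tracked over 30 min.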
PLK1 PBD inh: qHTS for Inhibitors of PLK1-PDB (polo-like kinase 1 - polo-box domain): Primary Screen | AID 720504, 2013 | 360,000 tested, 2.8% active | Potency, µM, for inactives: max response, negative = inhibition, most hits filed as inhibitors | Serine/threonine-protein kinase PLK1 (Homo sapiens), P53350 | Plk1 PBD binding of FITC phosphopeptide, fluorescence polarization; also: series mostly up to about 57 µM; nearly all actives have a fitted effect of over 65% in size
An asterisk follows results filed as active; ? = inconclusive; . = no result given; [ ] = another dose, or the depositor's remark. Shown are actives, neighbours in structure and some others; about 4.2% of the full set was active somewhere. Calls follow the shape of the dose curve; as a rule, active = well fitted curve in the direction sought with a large enough effect; inconclusive = small, poorly fitted or top-dose-only effect, or another doubt; inactive = no such curve, though single readings can be large; an effect the other way counts as inactive or inconclusive. Unless noted, % is scaled to controls: 0 for no effect and ±100 for the full control effect; potency is read from the fitted curve at half-maximal effect.

SMILES	12-LOX inh	VDR inhibitor	Sfp inh	PLK1 PBD inh
O=c1nc2s/c(=C\c3ccc(-c4ccccc4[N+](=O)[O-])o3)c(=O)n2nc1-c1ccccc1	11µM*	-17%	?	?
COc1ccccc1NC(=O)c1oc2ccccc2c1NC(=O)Cc1cccs1	-24%	66%	.	.
CO/C=C\C=C/c1nnn(-c2ccc(Cl)cc2)n1	35µM*	?	4.5µM*	?
O[C@@H]1C[C@@H](c2nnc3n2CCN(Cc2cccc(F)c2)C3)N(Cc2ccccc2)C1	2%	.	.	.
Cc1ccccc1NC1=C/C(=N\S(=O)(=O)c2cccs2)c2ccccc2C1=O	-9%	-4%	-18%	19µM*
CCN(CC)C(=S)NC(=O)c1ccc(F)cc1	1%	-12%	1%	-5%
CCOC(=O)CSc1nc2cc(OC)ccc2cc1C#N	15%	0%	12%	-6%
CC(=O)c1ccc(-n2c(CCC(=O)O)ccc2-c2ccccc2)cc1	0%	0%	22%	0%
O=C(Nc1ccccc1C(=O)O)c1ncn[nH]1	1%	0%	45µM*	-5%
COc1cc(/C=C2\SC(=S)N(CC(=O)O)C2=O)ccc1OC(=O)c1ccco1	-24%	-28%	-16%	-9%
Cc1ccc(C(=O)N2CCC3(CC2)NC(=O)N(c2cccc(F)c2)N3)cc1	2.5µM*	.	.	.
CCN=c1scc(C)n1/N=C/c1cc(Br)c(O)c(Br)c1	25µM*	-15%	?	?
CC(=O)c1cc(CN2CCC(N3CCC(C(=O)N4CCCC4)CC3)CC2)cs1	-1%	9%	22µM*	-4%
CC(C)Oc1ccc(OCCNC2CCCC2)cc1	-13%	-7%	50µM*	-6%
CC1(C)CC(N2CCCC2)=CC(=[N+]2CCCCC2)C1	40µM*	-15%	-19%	-18%
CCC(CC)NC(=O)/C=C/c1ccccc1Cl	?	50µM*	6%	30µM*
CCCn1c(SCC(=O)NC(=O)NCc2ccccc2)n[nH]c1=O	-15%	-6%	.	-4%
CC(=O)OC[C@@H]1CN(Cc2ccccc2)C[C@H](n2cnc3c(NC(C)C)ncnc32)O1	-2%	.	.	-6%
Cc1cccc(-n2nc3c(c2NC(=O)CCCl)CSC3)c1	0%	-8%	45µM*	-19%
O=C(CC(=O)Nc1ccc(F)cc1)Nc1ccc(F)cc1	6%	-4%	6%	-5%
CNc1ccnc(-c2ccccc2OC)n1	16µM*	1%	8%	.
O=C(CNC(=O)c1ccccc1)OCCOc1cccc(Cl)c1	-19%	3%	.	2%
CCOc1cc(CN2CCN(c3ccc(C(C)=O)cc3)CC2)ccc1OC	?	-9%	79µM*	-13%
O=C(NC(=S)NNC(=O)c1ccc(Cl)cc1Cl)c1cccnc1	?	-7%	45µM*	-21%
Cc1cccc(N2C(=O)C(Cl)=C(Nc3c(C)n(C)n(-c4ccccc4)c3=O)C2=O)c1C	?	?	56µM*	-9%
SMILES	12-LOX inh	VDR inhibitor	Sfp inh	PLK1 PBD inh
O=S(=O)(Nc1cccc2cccnc12)c1cccc(F)c1	17%	.	.	.
Cc1cccc(C(=O)NC(=S)NNC(=O)c2ccccc2Cl)c1	40µM*	-10%	-19%	-15%
CN(C)CCCN(C(=O)c1ccc(S(=O)(=O)N2CCc3ccccc3C2)cc1)c1nc2ccc(F)cc2s1	?	1%	45µM*	-11%
O=C(Nc1cccc(-c2nc3ccccc3[nH]2)c1)c1ccccn1	-5%	-7%	9%	-8%
COc1ccccc1N1CCN(c2nc(C)nc3c2oc2ccccc23)CC1	-14%	16%	25µM*	2%
COc1ccccc1C(=O)NCCn1ccc2ccccc21	1%	2%	13%	0%
CN(C)c1ccc(N=Cc2nc(-c3ccccc3)oc2O)cc1	1%	-5%	-2%	13µM*
Cc1cc([N+](=O)[O-])nn1Cc1c(F)c(F)c(F)c(F)c1F	-15%	15%	-2%	-5%
COC(=O)c1ccc(CN(C(C)=O)c2ccccc2)o1	0%	?	8%	27µM*
COC(=O)c1ccc(NC(=O)CSc2nnc(COc3ccc4c(c3)CCCC4)o2)cc1	16%	8%	8%	-3%
